# Measurements published in ChEMBL document CHEMBL3988442, “University of Dundee, Small-Polar-MMV Screening Library” (2021).
# Tests used:
# [1] = molecular target: T1, Aspartate--tRNA(Asp/Asn) ligase (Mycobacterium tuberculosis (strain ATCC 25618 / H37Rv)) (UniProt P9WFW3); assay: Assay for Asp RNA synthetase-1 from Mycobacterium tuberculosis; format: functional; design: scale not given: direction of the effect not stated beside the values; details: 30 µM; also: in the data most compounds retested in dose-response had high values
# T1 sequence (whole entry): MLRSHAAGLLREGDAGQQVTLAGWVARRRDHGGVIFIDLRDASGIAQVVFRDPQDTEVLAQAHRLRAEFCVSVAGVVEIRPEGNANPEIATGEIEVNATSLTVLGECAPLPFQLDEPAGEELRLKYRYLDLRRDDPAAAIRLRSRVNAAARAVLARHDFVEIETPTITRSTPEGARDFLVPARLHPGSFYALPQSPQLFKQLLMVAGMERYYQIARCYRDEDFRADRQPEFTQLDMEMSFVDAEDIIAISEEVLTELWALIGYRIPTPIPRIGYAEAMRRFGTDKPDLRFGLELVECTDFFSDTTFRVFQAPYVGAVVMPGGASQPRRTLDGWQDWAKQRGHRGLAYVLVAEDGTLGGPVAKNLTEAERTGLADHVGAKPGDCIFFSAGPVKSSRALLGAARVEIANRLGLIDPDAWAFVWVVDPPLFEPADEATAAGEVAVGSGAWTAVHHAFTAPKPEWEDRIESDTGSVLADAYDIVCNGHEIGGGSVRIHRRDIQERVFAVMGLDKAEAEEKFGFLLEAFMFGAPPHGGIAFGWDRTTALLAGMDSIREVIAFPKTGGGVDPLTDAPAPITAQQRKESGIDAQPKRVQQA
# [2] = molecular target: Shiga toxin 2 (Escherichia coli O157:H7) (UniProt P09385+P09386); assay: E. coli 0.157:H7 Shiga Toxin SOP - stx2 screening assay; format: functional; design: scale not given: direction of the effect not stated beside the values; details: 30 µM
Structure (SMILES),Percent Effect [1] [%],Percent Effect [2] [%]
CCOCC1CC2(CCN(C(=O)c3ccccn3)CC2)CO1 (stereo not given),0.961,5.8
CN(Cc1ccccn1)C1COC2(CCN(Cc3nccs3)CC2)C1 (stereo not given),-4.31,-5.28
Cc1cc2cc(C(=O)N[C@@H]3CC[C@@H](N4CCOCC4)[C@@H]3O)ccc2o1,2.49,4.91
Cn1c(C(F)(F)F)nn(CCNC(=O)NCc2ccccc2)c1=O,-5.98,-52.8
O=C(NCCNc1ncccn1)N1CCCC(C(F)(F)F)C1 (stereo not given),4.41,1.25
Cc1ccc2cc(CNCCCO)c(=O)[nH]c2c1,-1.41,-9.65
CC(CCc1ccccc1)NC(=O)Nc1cnn(CC(N)=O)c1 (stereo not given),2.84,-44.2
CN(Cc1cccc(O)c1)CC1CCCN(CCc2ccc(Cl)cc2)C1 (stereo not given),4.47,-33.8
Cc1cc(C)cc(-c2cccc(CC3(C(=O)O)CCOCC3)c2)c1,2.93,-30
Cn1c(CN2CCCC2c2noc(C3CC3)n2)cc(=O)n(C)c1=O (stereo not given),-4.22,-7.03
COCCN1CCC(Cc2cncc(-c3ccc(C(=O)O)cc3)n2)C1 (stereo not given),4.51,8.34
CN1CC2(CCN(Cc3ccoc3)CC2)COc2ccccc2S1(=O)=O,-0.268,-18.6
Cc1ccc(NC(=O)N2CCN(Cc3noc(C4CC4)n3)CC2)cc1,-2.14,-9.31
Cc1ccc(C(=O)NC(C)CN2CCCC2=O)c(=O)[nH]1 (stereo not given),-2.42,-3.66
C=C(C)COCCNC(=O)C1CCCN1C(C)=O (stereo not given),-3.43,-6.8
OC(CN(Cc1ccccc1)Cc1ccncc1)c1cccs1 (stereo not given),-1.23,4.51
O=C(Cn1nc2c(cc1=O)CCCC2)N[C@@H](C(=O)O)c1ccccc1,-1.42,-35.6
Cc1nc(CN2CCC(CNC(=O)Nc3ccccn3)CC2)oc1C,5.15,-4.66
Cc1cccc(-c2nc(C)nn2CC(=O)N(C)C2CC2)c1,-4.28,6.5
CSc1ccc(NC(=O)Nc2ccc3c(c2)N(S(C)(=O)=O)CC3)cc1,-2.32,-21.8
Cc1cnn(CC2CCCCN2Cc2nnc(C3CC3)n2C)c1 (stereo not given),-3.3,1.19
COC(=O)CCC(=O)N1CCc2[nH]nc(-c3ccc4c(c3)OCO4)c2C1,-1.06,-8.22
Cc1cc(CNc2cc(Cl)ccc2Cl)no1,-1.12,2.51
O=C(CSc1ccc2c(c1)OCCO2)NS(=O)(=O)C1CCCCC1,1.67,-14
CN(C)C(=O)CCC(=O)NCc1cccnc1-n1cnc2ccccc21,-3.48,-4.51

Structure (SMILES),Percent Effect [1] [%],Percent Effect [2] [%]
Cc1oc(-c2nc(C#N)c(N(C)C)o2)cc1S(=O)(=O)N1CCCC1,0.145,-18.1
O=C(c1nc(=O)[nH][nH]1)N1CCCC(c2cc(C(F)(F)F)[nH]n2)C1 (stereo not given),-1.69,-21.8
CCC(=O)N1Cc2nccn2CC(CN(C)Cc2cccnc2)C1 (stereo not given),7.49,-5.95
Cn1cnc2c1CCN(Cc1ccc(C(=O)N3CCCC3)cc1)C2,0.745,-74.8
Cc1nc(CN2CCCCC2Cn2cncn2)nc2ccccc12 (stereo not given),1.73,-15.2
CC(C)N1CC(C(=O)NCCOc2ccc3c(c2)OCO3)CC1=O (stereo not given),-3.6,13.8
Cc1noc(C)c1C(=O)N1C[C@H]2CCC[C@@]2(COc2ccccn2)C1,4.65,2.11
CCn1ncc2c1CCCC2NCc1cc(Cl)c(OC)c(OC)c1 (stereo not given),-2.06,1.68
C=C(Cl)CN1CCC(C(=O)c2cc(F)ccc2F)CC1,-0.256,18.4
CO[C@@H]1CC[C@H]2[C@H]1OCCN2C(=O)C1=CCCC1,3.45,-25.5
Cc1ccccc1CNC(=O)CN1CCN(Cc2nccn2C)CC1,8.88,6.67
O=C([C@H]1C[C@H]2OCC[C@H]2N(CCc2ccccc2)C1)N1CCCCO1,0.871,6.49
CCS(=O)(=O)N1CCC2(CC(=O)N(c3cccc(C)c3)C2)C1 (stereo not given),2.82,-11.5
CN(CCN1CCOCC1)C(=O)CCCc1ccccc1,-6.41,0.944
NC(=O)c1cc(C2CCCN(CCOCC(F)(F)F)C2)n[nH]1 (stereo not given),-1.37,-3.62
COc1ccc(OCCCN2CCOC(Cn3cccn3)C2)cc1 (stereo not given),-0.393,5.03
Cc1cccc(CN2C[C@@H]3CN(C(=O)[C@H]4CCCO4)C[C@@H]3C2=O)c1,-6.69,-9.8
Cc1nc(C)n(CC2CCCN(Cc3ccc(C(N)=O)cc3)C2)n1 (stereo not given),-5.85,20.8
Cc1nc(CNC(=O)Cn2nc(-c3ccc(F)cc3)oc2=O)cs1,-0.967,17.9
CC(=O)NCCNC(=O)c1sc(-c2ccc(Cl)s2)nc1C,7.28,8.5
Cc1cc(C(=O)N2CCCC(n3ccnc3C)C2)c(C)s1 (stereo not given),-4.25,-6.7
Cc1noc(C)c1CN(C)CC1CCCN1c1cccnn1 (stereo not given),-1.56,14.9
Cc1ccc(CC(=O)N2CCCC(c3cc(C)[nH]n3)C2)cn1 (stereo not given),-0.962,-18.6
Cc1ccc(NC(=O)c2cc(S(=O)(=O)N3CCCCC3)c[nH]2)cc1F,1.97,17.8
O=C(CN1CC(n2cccn2)C1)NCCc1c[nH]c2ccccc12,-0.903,-2.74
